This is a sample that favours compounds with a hit; in the whole collection about 2.8% have one here.
Pol iota inh – qHTS for Inhibitors of Polymerase Iota | Pol iota fluorescent replication assay, 10 min | DNA polymerase iota (Homo sapiens), Q9UNA4 | Potency, µM (series often up to 115 µM), inactives show at the highest dose activity, negative = inhibition, hits mostly inhibitors | 390,000 tested, 1% active; note: potency is the fitted concentration of half-maximal effect
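Fluorescent replication assay read twice, at 0 min and 10 min after adding 50 nM (final) substrate. Enzyme (10 nM) and compounds were first incubated 15 min at room temperature; enzyme-free buffer wells were negative controls.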
POLH inh – qHTS for Inhibitors of Polymerase Eta. 390,000 tested, 1.2% active. recombinant Pol eta, fluorescent DNA replication assay. Potency, µM (titrated, usually from 114 µM), for the others: top-dose activity change, negative = inhibition, hits mostly inhibitors. DNA polymerase eta (Homo sapiens), Q9Y253; note: potency is the fitted concentration of half-maximal effect; % is set by controls: 0 for no effect and ±100 for the full control effect
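Fluorescent replication assay: 50 nM final substrate added after a 15 min room-temperature compound preincubation with 10 nM enzyme. Signal taken at 0 min and again at 10 min.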
POLK inh – qHTS for Inhibitors of Polymerase Kappa. purified Pol kappa, fluorescent DNA synthesis assay, 10 min. Potency, µM (top dose mostly 107 µM), for inactives: at the highest dose activity, negative = inhibition, hits mostly inhibitors. 400,000 tested, 0.53% active. AID 588579, 2011; note: potency is the fitted concentration of half-maximal effect; % is set by controls: 0 for no effect and ±100 for the full control effect
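10 nM Pol kappa was preincubated with compounds for 15 min at room temperature. Reaction started with 50 nM (final) substrate. Fluorescence read kinetically at 0 and 10 min.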
WRN inhibitor – qHTS for Inhibitors of WRN Helicase; Potency, µM (doses to about 114 µM), for the others: at the highest dose activity change, negative = inhibition, usual class: inhibitors; AID 651768, 2012; Bifunctional 3'-5' exonuclease/ATP-dependent helicase WRN (Homo sapiens), Q14191; WRN helicase unwinding, fluorescent forked duplex, kinetic; 360,000 tested, 0.46% active; note: potency is the fitted concentration of half-maximal effect; % is set by controls: 0 for no effect and ±100 for the full control effect; nearly all actives have a fitted effect of over 55% in size
Target sequence (Q14191 whole entry, looked up): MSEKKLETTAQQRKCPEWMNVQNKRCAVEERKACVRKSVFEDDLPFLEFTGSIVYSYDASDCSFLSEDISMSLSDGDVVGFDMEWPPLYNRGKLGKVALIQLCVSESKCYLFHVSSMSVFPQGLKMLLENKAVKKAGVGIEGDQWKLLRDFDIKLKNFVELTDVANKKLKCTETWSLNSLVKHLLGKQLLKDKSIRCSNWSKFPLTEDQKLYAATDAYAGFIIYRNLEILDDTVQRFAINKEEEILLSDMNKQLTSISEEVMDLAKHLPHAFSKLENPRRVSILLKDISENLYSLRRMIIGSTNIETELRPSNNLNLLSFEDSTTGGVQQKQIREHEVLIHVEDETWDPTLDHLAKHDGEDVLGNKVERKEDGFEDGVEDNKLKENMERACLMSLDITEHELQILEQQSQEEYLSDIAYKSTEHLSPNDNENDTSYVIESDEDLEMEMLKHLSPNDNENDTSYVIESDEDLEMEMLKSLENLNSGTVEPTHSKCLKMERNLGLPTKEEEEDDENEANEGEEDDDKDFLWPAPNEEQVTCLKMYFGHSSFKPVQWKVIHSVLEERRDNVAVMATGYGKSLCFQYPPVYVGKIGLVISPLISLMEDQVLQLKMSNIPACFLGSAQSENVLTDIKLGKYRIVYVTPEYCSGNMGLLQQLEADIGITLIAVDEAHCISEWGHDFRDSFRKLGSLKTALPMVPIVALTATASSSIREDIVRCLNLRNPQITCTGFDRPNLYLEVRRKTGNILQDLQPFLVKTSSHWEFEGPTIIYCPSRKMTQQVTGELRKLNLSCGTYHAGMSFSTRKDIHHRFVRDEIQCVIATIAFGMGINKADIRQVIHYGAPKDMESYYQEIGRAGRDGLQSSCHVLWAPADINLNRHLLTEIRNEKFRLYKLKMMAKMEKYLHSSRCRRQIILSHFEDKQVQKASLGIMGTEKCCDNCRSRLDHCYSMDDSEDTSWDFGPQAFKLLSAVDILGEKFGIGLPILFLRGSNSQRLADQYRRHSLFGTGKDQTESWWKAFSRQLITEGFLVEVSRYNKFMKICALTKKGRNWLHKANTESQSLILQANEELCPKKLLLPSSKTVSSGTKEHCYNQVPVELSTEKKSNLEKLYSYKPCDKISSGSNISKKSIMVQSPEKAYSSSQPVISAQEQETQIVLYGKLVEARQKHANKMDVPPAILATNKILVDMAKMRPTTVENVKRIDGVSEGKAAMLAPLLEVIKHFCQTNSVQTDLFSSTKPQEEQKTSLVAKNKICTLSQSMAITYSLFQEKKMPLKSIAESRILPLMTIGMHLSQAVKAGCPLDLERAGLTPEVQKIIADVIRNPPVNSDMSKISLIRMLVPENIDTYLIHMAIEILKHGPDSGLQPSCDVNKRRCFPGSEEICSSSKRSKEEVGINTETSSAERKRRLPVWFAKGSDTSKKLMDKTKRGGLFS
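WRN at 20 nM final was preincubated with compound for 15 min at room temperature; reaction started with 100 nM forked duplex oligonucleotide carrying fluorophore and quencher plus 2 mM ATP (final). Unwinding followed kinetically by red fluorescence (ex 525/em 598 nm).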
Pol beta inh – qHTS Assay for Inhibitors of DNA Polymerase Beta. 340,000 tested, 1.3% active. AID 485314, 2010. Potency, µM (titrated, usually from 114 µM), for the others: top-dose activity change, negative = inhibition, hits mostly inhibitors. Pol beta primer extension/strand displacement, fluorescence kinetic; note: potency is the fitted concentration of half-maximal effect; % is set by controls: 0 for no effect and ±100 for the full control effect
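Curves were derived by four-parameter Hill fits of normalized qHTS data. The kinetic fluorescent primer-extension read was taken at 0 and 10 min after 50 nM substrate, following a 15 min room-temperature preincubation of 10 nM enzyme with compounds.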
PI5P4K alpha inh – qHTS for Inhibitors of phosphatidylinositol 5-phosphate 4-kinase (PI5P4K) | 330,000 tested, 1.2% active | max response, % | PI5P4Kalpha enzyme, ADP-Glo luminescence, 60 min; hits give low values; active = max response of -50% or lower; inconclusive = between -30% and -50%; inactive = -30% or higher; note: value at the top dose of about 77 µM; % is set by controls: 0 for no effect and ±100 for the full control effect
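Single end-point luminescence (ADP-Glo) quantified ADP from PI5P4Kalpha turnover; ATP 5 microM final, 1 h at RT, 0.1% CHAPS and 0.28 mM EGTA in HEPES pH 7.4.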
* hit, by the source's call; ? = inconclusive; nt = no result shown; [ ] = another dose, or the depositor's remark. Unless noted, calls come from the whole dose curve; as a rule, active = well fitted curve in the direction sought with a large enough effect; inconclusive = small, poorly fitted or top-dose-only effect, or another doubt; inactive = no such curve, though single readings can be large; an effect the other way counts as inactive or inconclusive.

SMILES | Pol iota inh | POLH inh | POLK inh | WRN inhibitor | Pol beta inh | PI5P4K alpha inh
C=C1C=C(C)n2ncc(C(=O)Nc3cccc4cnccc34)c2N1 | 79µM* | nt | ? | nt | nt | nt
CCOc1cc(C2CC(=O)NC(SCC)=C2C#N)ccc1O (stereo unspecified) | 13% | -9% | 2% | 0% | 22% | 4
COc1ccc(CNC(=O)COC(=O)c2cc(-c3ccc(Cl)s3)nc3ccccc23)cc1 | -3% | -15% | 3% | -11% | 0% | 9
N#C/C(=C\c1ccc(Cl)c([N+](=O)[O-])c1)c1ccccn1 | 77% | -18% | 1% | -14% | -16% | 2
O=C(Nc1ncnc2sc3c(c12)CCCC3)c1ccncc1 | 36% | -20% | 9% | 1% | 8% | 0
CCN(CC)CCOc1ccc(Br)cc1 | 18% | -1% | -10% | -4% | 4% | nt
Cc1c(C(=O)N2CCc3ccccc3C2)oc2ccc(S(=O)(=O)N3CC(C)CC(C)C3)cc12 (stereo unspecified) | -6% | -15% | -9% | -8% | 36% | -5
O=C1Nc2ccccc2/C1=C/c1cnc(-c2ccccc2)[nH]1 | ? | -30% | -30% | ? | 22µM* | -8
Cn1c(=S)[nH]c2[nH]c(=O)cnc2c1=O | 137% | -3% | -7% | -10% | 2% | -52*
Cc1cccc(OCC(=O)Nc2ccc(C(=O)Nc3ccccc3C(=O)O)cc2)c1 | nt | -16% | nt | -1% | nt | -52*
O=C(COC(=O)c1ccco1)NCc1ccc2c(c1)OCO2 | 2% | -11% | -5% | -2% | 2% | 0
N#Cc1c(-c2ccc(Cl)cc2)cc(-c2cccs2)nc1SCC(=O)O | 18µM* | -17% | ? | ? | ? | ?
O=C(O)c1[nH]c(-c2ccccc2)c2c1C(=O)N(C1CC1)C2=O | nt | nt | nt | -7% | nt | -25
CCC(=O)n1nc(-c2ccco2)nc1SCc1ccccc1 | 14% | -8% | -4% | -2% | 22µM* | 3
CCOc1ccc2nc(SCC(=O)NC(=O)NCc3ccco3)[nH]c2c1 | ? | ? | -23% | -8% | 50µM* | ?
Cc1ccc(C(=O)NCC(=O)OCC(=O)c2c(N)n(C)c(=O)n(C)c2=O)s1 | ? | ? | -6% | -4%[57.1 µM] | 35µM* | ?
CCOc1cc(/C=C2\COc3ccccc3C2=O)cc(Br)c1OCC(=O)N(C)C | 18µM* | ? | 1% | -26% | -25% | -3
COc1ccc2nc(/C(C#N)=C\c3ccc(Oc4ccc([N+](=O)[O-])cn4)cc3)[nH]c2c1 | 57% | ? | -5% | -21% | -11% | ?
Cc1cc(Cn2cnc3c(cnn3C(C)(C)C)c2=O)ccc1F | -5% | nt | 1% | nt | nt | nt
Nc1c(Br)cc(Br)c2c1C(=O)c1c(cccc1S(=O)(=O)O)C2=O | ? | ? | -26% | ? | nt | -57*
COc1cccc(C(=O)/C=C/Nc2ccc(S(=O)(=O)Nc3cnc4ccccc4n3)cc2)c1 | ? | 16µM* | -14% | ? | 3% | -16
O=C(CCCN1C(=O)/C(=C/c2ccc3c(c2)OCO3)SC1=S)Nc1cccc(C(=O)O)c1 | -22% | ? | -9% | -3%[11.6 µM] | 20% | -14
COc1cc(/C=C(\C#N)c2nc3ccccc3[nH]2)cc(Cl)c1OCc1ccccc1Cl | 69% | ? | -8% | nt | 3.2µM* | nt
O=c1/c(=C/c2ccccn2)sc2nc3ccccc3n12 | 49% | ? | -12% | -31% | ? | -1
CCc1ccc(NC(=O)CSc2nnc3[nH]c(=O)cc(-c4ccccc4)n23)cc1 | -7% | 12% | -2%[60.1 µM] | nt | -20% | nt
SMILES | Pol iota inh | POLH inh | POLK inh | WRN inhibitor | Pol beta inh | PI5P4K alpha inh
CC(C(=O)Nc1ccc(O)cc1C(=O)O)N1C(=O)/C(=C\c2cccs2)SC1=S (stereo unspecified) | ? | 22µM* | ? | -4%[11.6 µM] | ? | ?
CNC(=O)C1(C)CCN1C(=O)Cc1ccc(C(C)C)cc1 (stereo unspecified) | nt | nt | nt | -3% | nt | 2
COC(=O)c1c(N(S(C)(=O)=O)S(C)(=O)=O)sc2c1CCN(c1ncc(C(F)(F)F)cc1Cl)C2 | 32µM* | -12% | -30% | -28% | -23% | 4
CCc1nnc(NS(=O)(=O)c2ccc(NC(=S)NC(=O)/C=C/c3ccc(C(C)C)cc3)cc2)s1 | 25µM* | 45µM* | -14% | 89µM* | 45µM* | nt
COc1ccc(N(C(=O)c2snc(C(N)=O)c2N)C(C(=O)NC2CCCCC2)c2ccc(F)cc2)c(OC)c1 (stereo unspecified) | ? | 22µM* | -3% | -7% | 79µM* | 1
CC(=O)Nc1cccc(-n2nnc(SCC(=O)Nc3ccc(F)c(Cl)c3)n2)c1 | 79µM* | ? | -7% | -26% | ? | -4
Cc1ccc(-n2c(O)c(/C=N/NC(=O)C3COc4ccccc4O3)c3ccccc3c2=O)cc1 (stereo unspecified) | 6% | ? | -9% | -28% | -13% | ?
O=S1(=O)C2CC3C=CC2(CN1Cc1ccccc1)O3 (stereo unspecified) | 18% | nt | 21% | nt | nt | nt
Cc1ccc(NC(=O)CSc2nc(-c3ccco3)nc3cc(=O)[nH]n23)cc1C | ? | ? | ? | nt | 40µM* | nt
CN1CCN(C(c2ccccc2)c2sc3nc(-c4ccco4)nn3c2O)CC1 (stereo unspecified) | -8% | 5% | -2%[60.1 µM] | nt | 11% | nt
CCCC(=O)Nc1ccc(C(=O)NNC(=O)COc2ccc(Br)c(C)c2)cc1 | -25% | ? | -2% | -9% | 50µM* | 10
COc1ccc(CN(C(=O)Nc2cccc(Cl)c2)c2ccccn2)cc1OC | 13% | -14% | -18% | nt | 1% | nt
CCc1[nH]c(=S)c(C#N)c2c1CCCC2 | -10% | -22% | 1% | -19% | -23% | -52*
Cn1nnnc1SCC1=C(C(=O)O)N2C(=O)[C@@H](NC(=O)[C@H](O)c3ccccc3)[C@H]2SC1 | 3.2µM* | 1.3µM* | 1.6µM* | 25µM* | 10µM* | ?
Cc1ccnc(NS(=O)(=O)c2ccc(N3C(=O)c4ccccc4C3=O)cc2)n1 | 11% | -16% | -3% | -11% | 28% | -3

From PubChem
